PubChem BioAssay (NCATS)
A number with no mark means an inactive call. Activity calls are given as the source filed them. Calls come from the whole dose curve; as a rule, active = well fitted activation curve with a large enough effect; inconclusive = small, poorly fitted or top-dose-only effect; inactive = flat fitted curve, though single readings scatter.

Assay: Confirmation and Secondary Assay for Modulators of Hemoglobin Beta Chain Splicing at IVS2 705 locus (AID 930); for activation: % of control where 0% means no effect
Conditions: HeLa EGFP-705 splicing reporter, GFP fluorescence, 48 h; series mostly up to 46.1 µM; activation: at the top concentration
Outline: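 Fluorescence gain (488 nm laser, 500-520 nm PMT) reflects restored correct splicing of a mutant IVS2-705 intron inside EGFP in stably transfected HeLa cells after 2-day compound treatment.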
Potency is the fitted concentration of half-maximal effect.

In order of rising “activation” value:
1. O=C(O)c1ccccc1O  -1.3%
2. c1ccc(CN(CC2=NCCN2)c2ccccc2)cc1  -1.22%
3. Cn1cc[nH]c1=S  -1.16%
4. CCN(CC)C(C)CN1c2ccccc2Sc2ccccc21 (centres undefined)  -0.918%
5. CSc1ccc2c(c1)N(CCC1CCCCN1C)c1ccccc1S2 (centres undefined)  -0.911%
6. Cc1c(Cl)cccc1Nc1ccccc1C(=O)O  -0.868%
7. CC(CN1c2ccccc2Sc2ccccc21)N(C)C (centres undefined)  -0.775%
8. NCC(=O)CCC(=O)O  -0.615%
9. COC(=O)C1=C(C)NC(C)=C(C(=O)OC)C1c1ccccc1[N+](=O)[O-]  -0.553%
10. CN(C)CCOC(C)(c1ccccc1)c1ccccn1 (centres undefined)  -0.401%
11. CNCCC(Oc1ccc(C(F)(F)F)cc1)c1ccccc1 (centres undefined)  -0.227%
12. CN(C)CC[C@@H](c1ccc(Cl)cc1)c1ccccn1  -0.0853%
13. CC(COc1ccccc1)NC(C)C(O)c1ccc(O)cc1 (centres undefined)  -0.0041%
14. Cc1cccc(Nc2cc(Cl)nc(SCC(=O)O)n2)c1C  0.0799%
15. O=C(CCCN1CCN(c2ccccn2)CC1)c1ccc(F)cc1  0.138%
16. CC1(C)OC(=O)NC1=O  0.229%
17. CCCCN(CCCC)CCCOC(=O)c1ccc(N)cc1  0.297%
18. NS(=O)(=O)c1cc2c(cc1Cl)NC(CSCc1ccccc1)=NS2(=O)=O  0.72%
19. CCN(CC)CCOC(=O)C1(C2CCCCC2)CCCCC1  0.75%
20. c1ccc2c(CC3=NCCN3)cccc2c1  0.857%
21. O=C(Oc1ccccc1C(=O)O)c1ccccc1O  1.15%
22. Nc1ccc(S(=O)(=O)Nc2ccc(Cl)nn2)cc1  1.19%
23. Nc1ccc(S(=O)(=O)Nc2nccs2)cc1  1.29%
24. NS(=O)(=O)c1cc2c(cc1C(F)(F)F)NC(Cc1ccccc1)NS2(=O)=O (centres undefined)  1.3%
25. Cc1cc(N)c2ccccc2[n+]1CCCCCCCCCC[n+]1c(C)cc(N)c2ccccc21  1.31%
26. Nc1ccc(S(=O)(=O)NC(=O)c2ccccc2)cc1  1.33%
27. CNCC(O)c1ccc(O)c(O)c1 (centres undefined)  1.58%
28. O=c1cc[nH]c(=S)[nH]1  1.85%
29. OCC(O)CN1CCN(c2ccccc2)CC1 (centres undefined)  2.03%
30. CCn1cc(C(=O)O)c(=O)c2cnc(N3CCNCC3)nc21  2.03%
31. O=C1NS(=O)(=O)c2ccccc21  2.15%
32. NC(=O)NC(=O)Cc1ccccc1  2.23%
33. CN1CCOC(c2ccccc2)c2ccccc2C1 (centres undefined)  4.77%
34. CC(CN(C)C)CN1c2ccccc2CCc2ccccc21 (centres undefined)  4.93%

In the case of `CCN(CC)CCCC(C)Nc1c2ccc(Cl)cc2nc2ccc(OC)cc12` (centres undefined), the Potency is reported as 7.94 µM (active).

In order of rising “activation” value:
1. CCCCCCCCCCCCCCCCCCOCC(O)CO (centres undefined)  -0.388% [at 38.3 µM]
2. CSc1ccc2c(c1)C(N1CCN(C)CC1)Cc1ccccc1S2 (centres undefined)  -0.127% [at 38.3 µM]
3. Cc1ccc(C(C)C)cc2c(C)ccc1-2  -0.122% [at 38.3 µM]
4. CC(C)(C(=O)O)c1ccc(C(O)CCCN2CCC(C(O)(c3ccccc3)c3ccccc3)CC2)cc1 (centres undefined)  0.803% [at 38.3 µM]
